Screening results (PubChem)
The list is not random: actives were taken first. Their share in the collection is about 3.6%.
mHTT-CaM PPI inh: inhibitors of human mutant huntingtin-calmodulin interaction; P42858; AlphaScreen His-mHTT/GST-CaM binding, luminescence; inhibition, % at 15 µM; 3.6% of 190,000 active; AID 1671202;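 also: 0% = both proteins with DMSO and 100% = one protein alone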
Pf apPOL block: Pf-apPOL DNA polymerase inhibition; 0.25% of 210,000 active; Recombinant Pf-apPOL, molecular beacon fluorescence, 1.5 h; inhibition, % at 10 µM
An asterisk follows results filed as active; ! = not active in a repeat. Rule as the data show it: active = inhibition above about 50%; inactive = the rest.

Screening CC(C)Oc1cncc(C(=O)N2CCCC2)c1 returned mHTT-CaM PPI inh -9 and Pf apPOL block -1.
Screening c1ccc(C2=NNC(c3ccccc3)=NN2)cc1 returned mHTT-CaM PPI inh 24 and Pf apPOL block 99*!.
Screening N#CC1=C(SCC(=O)Nc2nccs2)NC(=O)CC1c1ccccc1F (stereo not drawn) returned mHTT-CaM PPI inh -4 and Pf apPOL block -6.
c1ccc(-c2cnc(-c3cccc4ccccc34)o2)cc1 was read as mHTT-CaM PPI inh -27.
For COc1ccc(O)c(C2=Nc3ccccc3N=C(c3cccc([N+](=O)[O-])c3)C2)c1 the results were mHTT-CaM PPI inh 57* and Pf apPOL block -2.
`O=C(CS(=O)(=O)Cc1ccccc1)Nc1nc(-c2ccccn2)cs1` gave mHTT-CaM PPI inh 87* and Pf apPOL block -74.
CCCOC(=O)C1C2C=CC3(CN(C4CCCCC4)C(=O)C13)O2 (stereo not drawn) was read as mHTT-CaM PPI inh -20 and Pf apPOL block -2.
CSc1cccc(NC(=O)N2CCC3(CC2)Nc2cc(F)ccc2-n2cccc23)c1 was read as mHTT-CaM PPI inh 25 and Pf apPOL block -2.
Screening Oc1ccccc1-c1cc(-c2ccc(Br)cc2)n[nH]1 returned mHTT-CaM PPI inh 35 and Pf apPOL block -3.
For Cc1ncc2c(n1)CCN(S(=O)(=O)c1ccc(F)c(C)c1)C2 the results were mHTT-CaM PPI inh -2 and Pf apPOL block 0.
`CCOc1ccc(CCNC(=O)Nc2ccc(Cl)c(Cl)c2)cc1OCC` gave mHTT-CaM PPI inh -9 and Pf apPOL block 2.
For CNC(=O)C(=O)NCCN1CCN(C(=O)c2ccccc2Br)CC1 the results were mHTT-CaM PPI inh -3 and Pf apPOL block -13.
`CN(C)c1ccc([N+](=O)[O-])cc1/C=C1\C(=O)NN(c2ccc(F)cc2)C1=O` gave mHTT-CaM PPI inh 10 and Pf apPOL block 6.
`O=C(CC(=O)c1ccccc1O)c1ccc(F)cc1` gave mHTT-CaM PPI inh 38 and Pf apPOL block -4.
Screening CCN(CC)CCC(c1ccc2c(c1)OCO2)c1c(OC)cc(OC)c2c(C)cc(=O)oc12 (stereo not drawn) returned mHTT-CaM PPI inh 30 and Pf apPOL block -14.
Screening COc1ccc(C)cc1NC(=O)Cn1ccc2c(=O)[nH]ccc21 returned mHTT-CaM PPI inh 39 and Pf apPOL block 73*.
O=C(CCC1CCCN(c2cc(NC3CC3)ncn2)C1)NCc1ccco1 (stereo not drawn) was read as mHTT-CaM PPI inh 16 and Pf apPOL block -2.
CCn1cc2c3c(cccc31)CN(C(=O)Cc1ccc(F)cc1)CC2 was read as mHTT-CaM PPI inh 64* and Pf apPOL block -5.
`Cc1cc(Cl)c(OCCCN2CCOCC2)c(Br)c1` gave mHTT-CaM PPI inh -3 and Pf apPOL block -5.
COc1ccc(C(=O)c2ccco2)cc1 was read as mHTT-CaM PPI inh -5 and Pf apPOL block 56*.
Screening O=C(NC(Nc1ccc(Cl)c(Cl)c1)C(=O)c1ccccc1)c1cccs1 (stereo not drawn) returned mHTT-CaM PPI inh 90* and Pf apPOL block -7.
Cc1ccccc1N1CCN(CCOc2cccc(Cl)c2)CC1 was read as mHTT-CaM PPI inh 93* and Pf apPOL block -5.
Screening COc1ccc(OC)c2sc(NC(=O)c3ccccc3F)nc12 returned mHTT-CaM PPI inh 18 and Pf apPOL block 5.
Screening S=c1[nH]nc(-c2cc(-c3ccccc3)n[nH]2)n1/N=C/C=C/c1ccco1 returned mHTT-CaM PPI inh active.
`COc1ccc(NC(=O)N(CCCN2CCOCC2)Cc2cccnc2)c(OC)c1` gave mHTT-CaM PPI inh -1 and Pf apPOL block 68*.
`CN(C)c1ccc(NC(=O)c2cccc(I)c2)cc1` gave mHTT-CaM PPI inh 80* and Pf apPOL block -3.
Screening CC(C)N1C(=O)C(C)(C(=O)NCc2ccccc2)Oc2cccnc21 (stereo not drawn) returned mHTT-CaM PPI inh -5 and Pf apPOL block -3.
For C=C[C@@H]1c2cc(C)ccc2N(S(=O)(=O)c2ccc(C)cc2)[C@H](c2ccc(C(C)(F)F)cc2)C1(C#N)C#N the results were mHTT-CaM PPI inh 90* and Pf apPOL block -6.
CCC(=O)Nc1c(-c2ccc(C)cc2)nc2cc(C)ccn12 was read as mHTT-CaM PPI inh 4 and Pf apPOL block 6.
O=C(NCc1cccs1)C(=O)Nc1c2c(nn1-c1cccc(Cl)c1)CSC2 was read as mHTT-CaM PPI inh 69* and Pf apPOL block -5.
O=C(NCCN1CCCC1)c1ccnc(N2CCNC(c3ccccc3)C2)c1 (stereo not drawn) was read as mHTT-CaM PPI inh 25 and Pf apPOL block -7.
CCCc1ccc(Oc2c(C)oc3c(C)c(O)ccc3c2=O)cc1 was read as mHTT-CaM PPI inh 2 and Pf apPOL block -11.
Screening Cc1cccnc1NC(=O)C(C)Oc1cccc(Cl)c1 (stereo not drawn) returned mHTT-CaM PPI inh 0 and Pf apPOL block 5.
O=C1Nc2cc(Cl)c(Cl)cc2N(O)N1c1ccc(F)cc1 was read as mHTT-CaM PPI inh 0 and Pf apPOL block -1.
COc1cccc(Oc2c(C(F)(F)F)oc3c(CN4CCCCC4)c(O)ccc3c2=O)c1 was read as mHTT-CaM PPI inh 22 and Pf apPOL block 1.
CS(=O)(=O)N1CCC(CNC(=O)c2ccc(Cl)cc2Cl)CC1 was read as mHTT-CaM PPI inh -3 and Pf apPOL block -5.
For COc1ccc(CCC(C)N2CCN(c3ccccc3)CC2)cc1 (stereo not drawn) the results were mHTT-CaM PPI inh -1 and Pf apPOL block 4.
Screening COc1ccc(NC(=O)CN(c2cccc([N+](=O)[O-])c2)S(C)(=O)=O)cc1Cl returned mHTT-CaM PPI inh 12 and Pf apPOL block 65*.
For O=C(c1ccccc1)N1CCC2(CC1)NC(=O)N(Cc1ccc(F)cc1)C2=O the results were mHTT-CaM PPI inh 8 and Pf apPOL block -4.
For O=C(c1ccc2nc(N3C(=O)CCC3=O)sc2c1)N(CCO)c1ccccc1 the results were mHTT-CaM PPI inh 10 and Pf apPOL block -4.
`COc1ccc(/C=C2/c3cc(C)ccc3-c3ncccc32)cc1` gave mHTT-CaM PPI inh 36 and Pf apPOL block -2.
For COc1cccc(N2CCN(C(=O)C3CC(=O)N(CCc4ccccc4)C3)CC2)c1 (stereo not drawn) the results were mHTT-CaM PPI inh 5 and Pf apPOL block -13.
Screening CSc1cccc2sc(N(CCN(C)C)C(=O)c3ccc(N(C)C)cc3)nc12 returned mHTT-CaM PPI inh 42 and Pf apPOL block -3.
Screening O=C(Cc1noc2ccccc12)Nc1cccc(-c2ccc(N3CCCC3)nn2)c1 returned mHTT-CaM PPI inh 67* and Pf apPOL block -29.
Screening O=[N+]([O-])c1cc(CN2CCN(c3ccccc3)CC2)c(O)c2ncccc12 returned mHTT-CaM PPI inh 100* and Pf apPOL block 2.
For Cc1ccc(Cl)cc1N1CCN(C(=O)C2CC2)C(C)C1=O (stereo not drawn) the results were mHTT-CaM PPI inh -6 and Pf apPOL block -1.
Cc1occc1C(=O)Nc1ccc([N+](=O)[O-])c(NC(=O)c2ccoc2C)c1 was read as mHTT-CaM PPI inh 34 and Pf apPOL block 0.
